Compounds with a hit are over-represented: about 1.8% of the library has one in this group of screens.
APP transl inh: APP translation inhibition; hit rate 0.82% among 190,000; inhibition, % at 2 µM; SH-SY5Y APP 5'UTR-luciferase reporter, luminescence;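 active = inhibition above a set limit, derived from the sample mean plus 3 SD, cut at about 45% in these data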
BaF3 tox: reduces parental Ba/F3 cell viability, JAK2V617F counter-screen. inhibition, % at 5.6 µM. AID 1486. hit rate 1.1% among 220,000. CellTiter-Glo ATP luminescence;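 active = inhibition above a per-campaign cutoff, the mean inhibition of all tested compounds plus 3 SD, cut at about 27% in these data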;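 note: 0% = DMSO wells and 100% = JAK Inhibitor I control wells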
Ba/F3 V617F tox: loss of viability in JAK2V617F-driven Ba/F3 cells; Ba/F3 EpoR-JAK2V617F viability, ATP luminescence; inhibition, % at 5.6 µM; hit rate 1.1% among 220,000; AID 1446;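 active = inhibition above the campaign mean plus 3 SD over all tested compounds, cut at about 24% in these data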;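 note: cytokine-independent growth of Ba/F3 cells driven by EpoR plus mutant JAK2; 0% = DMSO-treated cells and 100% = JAK inhibitor I control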
KLF5 inhibitor: suppresses KLF5 promoter-driven expression. DLD-1 KLF5 promoter-luciferase reporter, luminescence. hit rate 0.23% among 290,000. inhibition, % at 5 µM. AID 1700;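 active = inhibition above a per-plate limit of that plate's mean compound inhibition plus 3 SD, cut at about 60% in these data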;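 note: 0% = DMSO wells and 100% = LY294002 at 200 µM; higher means less KLF5 promoter-driven luciferase light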
IEC-6 tox-1: counter-screen for KLF5 inhibitors: cytotoxicity in IEC-6 cells. AID 1825. inhibition, % at 5 µM. IEC-6 cytotoxicity, luminescence viability. hit rate 0.78% among 290,000;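 note: 0% = plate median of test compound wells and 100% = cytotoxic reference compound wells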
BaF3 tox 2: parental Ba/F3 viability inhibition for JAK2V617F counter-screen; CellTiter-Glo luminescence; cells kept alive by added IL-3; inhibition, % at 5.6 µM; shares compounds with Ba/F3 V617F tox; hit rate 31% among 580;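 active = cell growth inhibition above the hit limit set in the earlier mutant JAK2 cell screen, cut at about 27% in these data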;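 note: plate controls were DMSO-treated cells for no effect and JAK Inhibitor I control wells for full effect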
JAK2V617F conf: Ba/F3 EpoR-JAK2V617F viability loss, confirmation; shares compounds with Ba/F3 V617F tox; CellTiter-Glo luminescence; inhibition, % at 5.6 µM; hit rate 66% among 580; AID 1521;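 active = mean inhibition above the hit cutoff derived in the earlier primary screen, cut at about 25% in these data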;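 note: 0% = DMSO-treated cells and 100% = JAK inhibitor I control wells; higher means lower luminescence from reduced cell ATP and viability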
KLF5 inh confirm: KLF5 inhibition, confirmation assay; shares compounds with KLF5 inhibitor; DLD-1 KLF5 promoter firefly luciferase reporter, luminescence; inhibition, % at 4 µM; hit rate 79% among 610; AID 1834;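 active = inhibition above a set limit taken from the earlier primary screen, cut at about 63% in these data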;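 note: 0% = DMSO wells and 100% = LY294002 at 200 µM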
IEC-6 tox-2: kills rat IEC-6 cells in KLF5 counter-screen | shares compounds with KLF5 inhibitor | IEC-6 rat intestinal cells, viability luminescence | inhibition, % at 4 µM | hit rate 56% among 610 | AID 1905; in the data active = inhibition above about 23%;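 note: cells exposed to compounds for 48 hours before viability read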
IEC-6 cytotox cf: confirmation of cytotoxic compounds in rat IEC-6 intestinal epithelial cells; shares compounds with IEC-6 tox-1; IEC-6 rat intestinal epithelial viability, luminescence; inhibition, % at 5 µM; hit rate 63% among 1,900;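 note: 0% = vehicle and 100% = reference cytotoxic drug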
An asterisk follows results filed as active; ! = not confirmed by another sample. Cut-off read from the data, not from the text of the source, unless noted: active = inhibition above about 22%; inactive = the rest.

What do the screens show for `Cn1c(O)c(/C=C2/C=CC=N2)c(=O)[nH]c1=O`?
BaF3 tox: -2; Ba/F3 V617F tox: -3; KLF5 inhibitor: 1; IEC-6 tox-1: 6

What do the screens show for `O=C(Nc1ccc(OC(=O)N2CCCCC2)cc1)N1CCOCC1`?
APP transl inh: 52*; BaF3 tox: -2; Ba/F3 V617F tox: -1; KLF5 inhibitor: 68*; IEC-6 tox-1: -5; KLF5 inh confirm: 4; IEC-6 tox-2: -7

What do the screens show for `Cc1ncc(CN2CCCC(C(=O)c3ccc(C(C)(C)C)cc3)C2)s1` (centres undefined)?
APP transl inh: 11; BaF3 tox: 7; Ba/F3 V617F tox: 4; KLF5 inhibitor: 7; IEC-6 tox-1: 7

Results for CN1/C(=C\C=C\C2=[N+](C)c3ccc4ccccc4c3C2(C)C)C(C)(C)c2ccccc21 ?
APP transl inh: 95*; BaF3 tox: 95*; Ba/F3 V617F tox: 99*; KLF5 inhibitor: 71*; IEC-6 tox-1: 74*; KLF5 inh confirm: 116*; IEC-6 tox-2: 77*; IEC-6 cytotox cf: 80*

What do the screens show for `COc1ccc(CN2CCN(Cc3ccccc3F)CC2)cc1`?
KLF5 inhibitor: -27; IEC-6 tox-1: -11

What do the screens show for `Cc1nn(Cc2ccccc2Cl)c(C)c1C(=O)OCC(=O)NC1CCS(=O)(=O)C1` (centres undefined)?
APP transl inh: 7; BaF3 tox: 4; Ba/F3 V617F tox: 0; KLF5 inhibitor: -1; IEC-6 tox-1: -1

Results for CC(Cc1ccccc1)N1C(=O)c2ccccc2C1=O (centres undefined) ?
KLF5 inhibitor: -35; IEC-6 tox-1: 9

What do the screens show for `O=[N+]([O-])c1ccc(CN2CC=C(c3ccccc3)CC2)cc1`?
KLF5 inhibitor: 17; IEC-6 tox-1: 2

How did CP(C)(=O)CCC(=O)O do in these assays?
APP transl inh: -2; BaF3 tox: 36*; Ba/F3 V617F tox: 11; KLF5 inhibitor: 8; IEC-6 tox-1: -7

What do the screens show for `Cc1cc(C)[n+](C2C3CC4CC(C3)CC2C4)o1` (centres undefined)?
APP transl inh: 0; BaF3 tox: 66*; Ba/F3 V617F tox: 68*; KLF5 inhibitor: 23; IEC-6 tox-1: -3

How did O=c1c2ccccc2nc(-c2ccccc2Cl)n1-c1cccc(O)c1 do in these assays?
KLF5 inhibitor: -25; IEC-6 tox-1: -4

Results for C/C=C(\C)C(=O)N[C@@H](c1ccccc1)[C@@H](O)C(=O)O[C@H]1C[C@@]2(O)[C@@H](OC(=O)c3ccccc3)C3[C@](C)(C(=O)[C@H](OC(C)=O)C(=C1C)C2(C)C)[C@@H](O)C[C@H]1OC[C@@]31OC(C)=O (some centres undefined) ?
KLF5 inhibitor: 64*; IEC-6 tox-1: 88*; KLF5 inh confirm: 88*; IEC-6 tox-2: 78*; IEC-6 cytotox cf: 72*

How did O=C1NC(=S)N(Cc2ccco2)C(=O)/C1=C\c1cccs1 do in these assays?
APP transl inh: -10; BaF3 tox: 3; Ba/F3 V617F tox: 1; KLF5 inhibitor: -17; IEC-6 tox-1: -26

What do the screens show for `CCCCCCC[n+]1ccc(-c2cc[n+](CCCCCCC)cc2)cc1`?
APP transl inh: 16; BaF3 tox: 93*; Ba/F3 V617F tox: 95*; KLF5 inhibitor: 77*; IEC-6 tox-1: 11; KLF5 inh confirm: 63*; IEC-6 tox-2: -7

How did c1cncc(C2CCCCN2)c1 (centres undefined) do in these assays?
BaF3 tox: 1; Ba/F3 V617F tox: -2; KLF5 inhibitor: 6; IEC-6 tox-1: 2

What do the screens show for `Cc1noc(C)c1CC(=O)N1CCCC(N2CCN(c3ccccc3F)CC2)C1` (centres undefined)?
KLF5 inhibitor: -13; IEC-6 tox-1: -3

Results for CCn1nc(/C=C/c2ccccc2)nc2c(=O)n(C)c(=O)nc1-2 ?
APP transl inh: -41; BaF3 tox: 24; Ba/F3 V617F tox: 44*; KLF5 inhibitor: -49; IEC-6 tox-1: 102*; BaF3 tox 2: 103*; JAK2V617F conf: 99*; IEC-6 cytotox cf: 104*

How did CC(C)(C)c1ccc(CSc2cnn(C(C)(C)C)c(=O)c2Cl)cc1 do in these assays?
KLF5 inhibitor: 44; IEC-6 tox-1: 30*; IEC-6 cytotox cf: 17

What do the screens show for `CC1CCC/C=C/C2CC(O)CC2C(O)/C=C/C(=O)O1` (centres undefined)?
APP transl inh: 94*; BaF3 tox: 0; Ba/F3 V617F tox: 62*; KLF5 inhibitor: 94*; IEC-6 tox-1: 101*; BaF3 tox 2: 103*; JAK2V617F conf: 67*; KLF5 inh confirm: 110*; IEC-6 tox-2: 102*; IEC-6 cytotox cf: 100*

How did Cc1c(C)c2ccc(OCC(=O)N3C[C@H]4C[C@@H](C3)c3cccc(=O)n3C4)cc2oc1=O do in these assays?
KLF5 inhibitor: -14; IEC-6 tox-1: -8

Results for O=C(c1ccccc1F)c1cn(CC(=O)N2CCCCC2)c2ccccc12 ?
APP transl inh: 6; BaF3 tox: 3; Ba/F3 V617F tox: 49*; KLF5 inhibitor: 2; IEC-6 tox-1: 3; BaF3 tox 2: -5; JAK2V617F conf: -16

How did CCN1/C(=C\C=C\C2=[N+](CC)c3ccccc3C2(C)C)C(C)(C)c2ccccc21 do in these assays?
APP transl inh: 93*; BaF3 tox: 93*; Ba/F3 V617F tox: 99*; KLF5 inhibitor: 84*; IEC-6 tox-1: 64*; KLF5 inh confirm: 104*; IEC-6 tox-2: 64*; IEC-6 cytotox cf: 70*

Results for c1ccc2c(CN3CCN(C4CCCCC4)CC3)c[nH]c2c1 ?
APP transl inh: 6; BaF3 tox: 4; Ba/F3 V617F tox: -2; KLF5 inhibitor: -2; IEC-6 tox-1: 1

What do the screens show for `Cc1cccc(-n2c(C)nc3ccc(Cl)cc3c2=O)c1`?
KLF5 inhibitor: -2; IEC-6 tox-1: -4

Results for c1ccc2c(CN3CCCCCCC3)c[nH]c2c1 ?
APP transl inh: 0; BaF3 tox: 38*; Ba/F3 V617F tox: 49*; KLF5 inhibitor: -5; IEC-6 tox-1: -3

Results for COc1cc2c(c(OC)c1OC)-c1ccc(O)c(=O)cc1C(NC(C)=O)CC2 (centres undefined) ?
KLF5 inhibitor: 73*; IEC-6 tox-1: 94*; KLF5 inh confirm: 89*; IEC-6 tox-2: 91*; IEC-6 cytotox cf: 83*
